{
  "source": "PubChem BioAssay",
  "note": "Entries with a potency or affinity are not part of this list. Calls of active or inactive are those of the source. No cut-off is given here; in the data, nearly all actives have IC50 up to about 0.91 µM.",
  "data": [
    {"target": "Calcium-dependent protein kinase 4 (Plasmodium falciparum (isolate 3D7)) (UniProt Q8IBS5)", "sequence (Q8IBS5 whole entry, looked up)": "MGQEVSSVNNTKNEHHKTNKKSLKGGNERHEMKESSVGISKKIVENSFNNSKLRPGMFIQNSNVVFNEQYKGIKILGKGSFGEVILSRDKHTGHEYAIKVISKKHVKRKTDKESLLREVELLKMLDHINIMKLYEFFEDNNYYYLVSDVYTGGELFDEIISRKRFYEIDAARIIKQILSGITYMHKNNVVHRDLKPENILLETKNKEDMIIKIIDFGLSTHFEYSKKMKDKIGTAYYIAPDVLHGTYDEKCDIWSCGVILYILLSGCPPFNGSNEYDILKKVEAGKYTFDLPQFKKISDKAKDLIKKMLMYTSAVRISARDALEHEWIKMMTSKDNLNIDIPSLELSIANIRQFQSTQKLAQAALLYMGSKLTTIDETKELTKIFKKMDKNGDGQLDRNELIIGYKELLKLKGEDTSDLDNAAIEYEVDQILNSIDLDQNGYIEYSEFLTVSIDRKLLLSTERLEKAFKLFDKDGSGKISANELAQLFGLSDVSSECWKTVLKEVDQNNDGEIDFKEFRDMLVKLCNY", "assay": "PfCDPK4 kinase inhibitors, biochemical, TCAMS library (AID 1159588)", "conditions": "recombinant PfCDPK4, Kinase-Glo ATP depletion luminescence", "values": [
      {"compound": "COCCNCc1ccc(-c2ccc(CN(C(=O)Nc3ccccc3)C3CCN(Cc4ccccc4)CC3)cc2)cc1", "outcome": "inactive"},
      {"compound": "Cc1csc(-c2ccc3[nH]cc(C4=CCN(C)CC4)c3c2)n1", "outcome": "inactive"},
      {"compound": "CCCCn1c(C)c(C(=O)OCC)c2cc(OC(C)=O)c(Br)cc21", "outcome": "inactive"},
      {"compound": "Cc1csc(NC2=NCCN2)n1", "outcome": "inactive"},
      {"compound": "O=[N+]([O-])c1ccc(Oc2c(Cl)cc(S(=O)(=O)NC3CCC(CN4CCC(c5c[nH]c6ccccc56)CC4)CC3)cc2Cl)c(Cl)c1", "note": "(stereo not given)", "outcome": "inactive"},
      {"compound": "CN1CC=C(c2c[nH]c3ccc(OCc4ccccc4)cc23)CC1", "outcome": "inactive"},
      {"compound": "COc1ccc(CC(C)NCC(O)c2ccc(Cl)c(Cl)c2)cc1", "note": "(stereo not given)", "outcome": "inactive"},
      {"compound": "COC(=O)c1ccc(CC(C)NCC(O)c2ccccc2Cl)cc1", "note": "(stereo not given)", "outcome": "inactive"},
      {"compound": "Cc1cc(C(=O)NC2CCN(CC3(c4ccc(Cl)cc4)CCC3)CC2)on1", "outcome": "inactive"},
      {"compound": "O=C(/C=C/c1cc(F)cc(C(F)(F)F)c1)N1CCC(CN2CCC(c3c[nH]c4ccccc34)CC2)CC1", "outcome": "inactive"},
      {"compound": "CS(=O)(=O)Nc1ccc2[nH]cc(C3CCN(CC4CCC(NC(=O)/C=C/c5ccc(Cl)c(Cl)c5)CC4)CC3)c2c1", "note": "(stereo not given)", "outcome": "inactive"},
      {"compound": "c1ccc2c(NCCCCCCCCCNc3c4ccccc4nc4ccccc34)c3ccccc3nc2c1", "outcome": "inactive"},
      {"compound": "CC(Cc1ccc(Oc2ccccc2)cc1)NCC(O)c1cccc(C(F)(F)F)c1", "note": "(stereo not given)", "outcome": "inactive"},
      {"compound": "COC(=O)/C=C/c1ccc(C[C@@H](C)NC[C@H](O)c2cccc(C(F)(F)F)c2)cc1", "outcome": "inactive"},
      {"compound": "CC[C@H]1CN2CC[C@H]1C[C@H]2[C@H](O)c1cc(-c2ccccc2C)nc2ccc(OC)cc12", "outcome": "inactive"}
    ]}
  ]
}
